# “And” between values parts separate entries of the source, which are not always exact repeats. Equal values may be shown once. More than one record can exist for a structure, and the calls need not agree. The source made the active and inactive calls. How the source made its calls: active means hit-call score of the fitted dose curve at least 0.9, where 1 is the maximum; inactive means score below 0.9.
# Experiments:
# [1] = read-out: Interleukin-1 alpha (IL1a), IL1A (gene 3552); test: BSK_KF3CT_IL1a: BioMAP Diversity Plus: KF3CT Assay for Interleukin-1 alpha (IL1a) Biomarker Activity (AID 2283070); details: primary human keratinocytes with fibroblasts; actives raise or lower the signal
# Procedure, shortened: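 Primary human keratinocyte plus foreskin fibroblast co-culture, dosed and measured at 24 h in 96-well plates. IL-1a level quantified by ELISA; bidirectional fit relative to DMSO.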
# [2] = read-out: TIMP metallopeptidase inhibitor 2 (TIMP2), TIMP2 (gene 7077); test: BSK_KF3CT_TIMP2: BioMAP Diversity Plus: KF3CT Assay for TIMP metallopeptidase inhibitor 2 (TIMP2) Biomarker Activity (AID 2283071); details: primary human keratinocytes with fibroblasts; actives raise or lower the signal
# Procedure, shortened: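 Cells: human keratinocytes co-cultured with foreskin fibroblasts. Treat with chemical, 24 h. Measure TIMP-2 by ELISA; fit curves bidirectionally vs DMSO baseline.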
# [3] = read-out: Transforming growth factor beta 1 (TGFb1), TGFB1 (gene 7040); test: BSK_KF3CT_TGFb1: BioMAP Diversity Plus: KF3CT Assay for Transforming growth factor beta 1 (TGFb1) Biomarker Activity (AID 2283072); details: primary human keratinocytes with fibroblasts; actives raise or lower the signal
# Procedure, shortened: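 Primary human skin cells (keratinocytes, foreskin fibroblasts) were co-cultured, exposed to test chemical and sampled at 24 h. TGF-b1 levels were measured by ELISA and fitted bidirectionally relative to DMSO.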
# [4] = read-out: C-C motif chemokine 2 (Homo sapiens) (UniProt P13500); test: BSK_KF3CT_MCP1: BioMAP Diversity Plus: KF3CT Assay for Monocyte Chemoattractant Protein 1 (MCP1/CCL2) Biomarker Activity (AID 2283073); details: primary human keratinocytes with fibroblasts; actives raise or lower the signal
# Procedure, shortened: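 ELISA readout of MCP-1 after 24 h chemical dosing of a human skin primary co-culture of keratinocytes and foreskin fibroblasts. Activity was fitted in both directions against DMSO.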
# [5] = read-out: Matrix Metallopeptidase 9 (MMP9), MMP9 (gene 4318); test: BSK_KF3CT_MMP9: BioMAP Diversity Plus: KF3CT Assay for Matrix Metallopeptidase 9 (MMP9) Biomarker Activity (AID 2283074); details: primary human keratinocytes with fibroblasts; actives raise or lower the signal;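 on AC50: MMP9 protein level quantified by ELISA in the co-culture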
# Procedure, shortened: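 Human keratinocyte and foreskin fibroblast co-culture exposed to chemicals for 24 h; MMP9 biomarker measured by ELISA, bidirectional fitting relative to DMSO; cytotoxicity tracked by SRB total protein staining in parallel cultures.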
# [6] = read-out: urokinase plasminogen activator (uPA), PLAU (gene 5328); test: BSK_KF3CT_uPA: BioMAP Diversity Plus: KF3CT Assay for urokinase plasminogen activator (uPA) Biomarker Activity (AID 2283075); details: primary human keratinocytes with fibroblasts; actives raise or lower the signal
# Procedure, shortened: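 Primary human keratinocyte/foreskin fibroblast co-culture exposed to chemical; uPA measured by ELISA at 24 h. Bidirectional fit versus DMSO, with parallel SRB total-protein staining for cytotoxicity.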
# [7] = read-out: CD40, CD40 (gene 958); test: BSK_LPS_CD40: BioMAP Diversity Plus: LPS Assay for CD40 Biomarker Activity (AID 2283076); details: primary human HUVEC with PBMC; actives raise or lower the signal
# Procedure, shortened: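 Cells were dosed, incubated 24 h, then assayed for CD40 by ELISA. Gain or loss of signal was analysed relative to DMSO controls. The culture paired human umbilical vein endothelium with peripheral blood mononuclear cells.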
# [8] = read-out: E-selectin (Homo sapiens) (UniProt P16581); test: BSK_LPS_Eselectin: BioMAP Diversity Plus: LPS Assay for Eselectin Biomarker Activity (AID 2283077); details: primary human HUVEC with PBMC; actives raise or lower the signal
# Procedure, shortened: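 Primary human vascular co-culture (endothelium plus PBMC) was dosed with chemical, then E-selectin quantified by ELISA at 24 h. Endpoint values derive from bidirectional curve fitting relative to DMSO.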
# [9] = read-out: Interleukin-8 (IL8), CXCL8 (gene 3576); test: BSK_LPS_IL8: BioMAP Diversity Plus: LPS Assay for Interleukin-8 (IL8) Biomarker Activity (AID 2283078); details: primary human HUVEC with PBMC; actives raise or lower the signal
# Procedure, shortened: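 Readout is IL-8 by ELISA, taken 24 h after compounds were added to LPS-stimulated endothelial/PBMC co-cultures. Both increases and decreases relative to DMSO control were scored through bidirectional fitting.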
# [10] = BSK_LPS_SRB: Viability Assessment in the BioMAP Diversity Plus: LPS Assay (AID 2283079); details: primary human HUVEC with PBMC;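 further: total protein by sulforhodamine B absorbance as a cytotoxicity measure; measured one day after compound addition; fitted in both directions against DMSO so loss or gain of signal counts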
# Procedure, shortened: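 Readout is SRB absorbance at 560 nm (0.1% stain, TCA-fixed parallel cultures) as a total-protein cytotoxicity measure. Cells: primary human umbilical vein endothelium plus peripheral blood mononuclear cells, 24 h after chemical exposure; DMSO served as baseline.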
# E-selectin (Homo sapiens), sequence (P16581 whole entry, looked up): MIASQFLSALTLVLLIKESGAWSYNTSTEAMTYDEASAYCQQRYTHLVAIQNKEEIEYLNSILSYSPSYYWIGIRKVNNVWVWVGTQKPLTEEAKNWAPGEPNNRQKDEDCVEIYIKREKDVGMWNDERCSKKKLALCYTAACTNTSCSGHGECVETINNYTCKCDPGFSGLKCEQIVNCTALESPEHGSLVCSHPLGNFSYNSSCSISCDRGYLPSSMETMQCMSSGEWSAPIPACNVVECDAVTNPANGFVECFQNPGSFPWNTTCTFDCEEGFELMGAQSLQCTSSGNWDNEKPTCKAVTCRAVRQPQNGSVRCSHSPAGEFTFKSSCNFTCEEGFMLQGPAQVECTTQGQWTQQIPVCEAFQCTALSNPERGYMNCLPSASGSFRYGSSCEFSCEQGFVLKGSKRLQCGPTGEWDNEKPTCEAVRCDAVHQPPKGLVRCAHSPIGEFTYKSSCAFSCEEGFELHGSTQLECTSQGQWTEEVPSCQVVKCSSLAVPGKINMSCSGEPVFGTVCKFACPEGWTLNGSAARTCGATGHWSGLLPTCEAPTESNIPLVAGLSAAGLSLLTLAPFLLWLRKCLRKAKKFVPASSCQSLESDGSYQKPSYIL
compound,measurement,setting,value
CC/C=C\C/C=C\C/C=C\CCCCCCCC(=O)OC,AC50,[1],12.2 µM (active)
same,AC50,[2],7.17 µM (active)
same,AC50,[3],6.41 µM (active)
same,AC50,[4],5.29 µM (active)
same,AC50,[5],12.2 µM (active)
same,AC50,[6],20 µM (active)
same,AC50,[7],20 µM (active)
same,AC50,[8],30.1 µM (active)
CC1=CC=C(C(C)C)CC1,outcome,[1],inactive
same,outcome,[2],inactive
same,outcome,[3],inactive
same,outcome,[4],inactive
same,outcome,[5],inactive
same,outcome,[6],inactive
same,outcome,[7],inactive
same,outcome,[8],inactive
Cc1c(O)cccc1O,outcome,[1],inactive
same,outcome,[3],inactive
same,outcome,[4],inactive
same,outcome,[6],inactive
same,outcome,[7],inactive
same,outcome,[8],inactive
CCCCCCCCCCCC(=O)N(C)CC(=O)O,outcome,[1],inactive
same,outcome,[2],inactive
same,outcome,[4],inactive
same,outcome,[6],inactive
same,outcome,[7],inactive
same,outcome,[8],inactive
CCCCCCCCCCCC(C)=O,outcome,[1],inactive
same,outcome,[3],inactive
same,AC50,[4],31.5 µM (active)
same,outcome,[5],inactive
same,outcome,[6],inactive
same,AC50,[7],31.3 µM (active)
same,AC50,[8],23.9 µM (active)
same,outcome,[9],inactive
C=CC(=O)NCOCCCC,outcome,[1],inactive
same,outcome,[3],inactive
same,outcome,[4],inactive
same,outcome,[6],inactive
same,outcome,[7],inactive
same,outcome,[8],inactive
same,outcome,[9],inactive
CC=C(C)C=CC=C(C)C,AC50,[1],0.016 µM (active)
same,outcome,[3],inactive
same,outcome,[4],inactive
same,AC50,[6],3.13 µM (active)
same,AC50,[7],7.42 µM (active)
same,outcome,[8],inactive
same,outcome,[10],inactive
C=CC(=O)OCC(C)OCC(C)OCC(C)OC(=O)C=C (stereo not given),AC50,[1],20 µM (active)
same,outcome,[3],inactive
same,AC50,[4],10.4 µM (active)
same,AC50,[6],20 µM (active)
same,AC50,[7],6.73 µM (active)
same,AC50,[8],9.34 µM (active)
CCCCCCCO,outcome,[1],inactive
same,outcome,[3],inactive
same,outcome,[4],inactive
same,outcome,[6],inactive
same,outcome,[7],inactive
same,outcome,[8],inactive
same,outcome,[9],inactive
same,outcome,[10],inactive
CC(C)C(=O)OCCc1ccccc1,outcome,[1],inactive
same,outcome,[4],inactive
same,outcome,[6],inactive
same,outcome,[7],inactive
same,outcome,[8],inactive
Fc1ccc(Br)cc1,outcome,[1],inactive
same,outcome,[3],inactive
same,outcome,[4],inactive
same,outcome,[6],inactive
same,outcome,[7],inactive
same,outcome,[8],inactive
CC(C)CCCCCOC(=O)CS,outcome,[1],inactive
same,outcome,[3],inactive
same,outcome,[4],inactive
same,outcome,[6],inactive
same,outcome,[7],inactive
same,outcome,[8],inactive
same,outcome,[10],inactive
C[N+](C)(C)CCCNS(=O)(=O)C(F)(F)C(F)(F)C(F)(F)C(F)(F)C(F)(F)C(F)(F)C(F)(F)C(F)(F)F,outcome,[1],inactive
same,outcome,[4],inactive
same,outcome,[6],inactive
same,AC50,[7],42.8 µM (active) and 25.4 µM (active)
same,AC50,[8],48.1 µM (active)
same,outcome,[8],inactive
Cc1ccc([N+](=O)[O-])cc1N,outcome,[1],inactive
same,outcome,[3],inactive
same,outcome,[4],inactive
same,outcome,[6],inactive
same,outcome,[7],inactive
same,outcome,[8],inactive
same,outcome,[9],inactive
c1ccc(Nc2cccc3ccccc23)cc1,AC50,[1],29.8 µM (active) and 28.6 µM (active)
same,AC50,[4],28.8 µM (active) and 26.7 µM (active)
same,AC50,[5],31.3 µM (active) and 31.7 µM (active)
same,AC50,[6],33.8 µM (active) and 32.2 µM (active)
same,AC50,[7],22.9 µM (active) and 30.7 µM (active)
CC(CCC(=O)O)(c1ccc(O)cc1)c1ccc(O)cc1,outcome,[1],inactive
same,outcome,[4],inactive
same,outcome,[5],inactive
same,outcome,[6],inactive
same,outcome,[7],inactive
same,outcome,[8],inactive
CCCCCCCCC(CO)CCCCCC (stereo not given),outcome,[1],inactive
same,outcome,[3],inactive
same,outcome,[4],inactive
same,outcome,[6],inactive
same,outcome,[7],inactive
same,outcome,[8],inactive
same,outcome,[10],inactive
O=C1CCCCCCCCCCCN1,outcome,[1],inactive
same,outcome,[3],inactive
same,outcome,[4],inactive
same,outcome,[6],inactive
same,outcome,[7],inactive
same,outcome,[8],inactive
same,outcome,[9],inactive
same,outcome,[10],inactive
c1ccc2sc(SSN3CCOCC3)nc2c1,AC50,[1],12.2 µM (active)
same,outcome,[3],inactive
same,AC50,[4],12.2 µM (active)
same,AC50,[6],12.9 µM (active)
same,outcome,[7],inactive
same,outcome,[8],inactive
same,outcome,[9],inactive
same,outcome,[10],inactive
Nc1cccc(N)n1,outcome,[1],inactive
same,outcome,[3],inactive
same,outcome,[4],inactive
same,outcome,[6],inactive
same,outcome,[7],inactive
same,outcome,[8],inactive
O=C(Cl)c1c(Cl)c(Cl)c(C(=O)Cl)c(Cl)c1Cl,outcome,[1],inactive
same,outcome,[3],inactive
same,outcome,[4],inactive
same,outcome,[6],inactive
same,outcome,[7],inactive
same,outcome,[8],inactive
COC(OC)(C(=O)c1ccccc1)c1ccccc1,outcome,[1],inactive
same,outcome,[3],inactive
same,outcome,[4],inactive
same,outcome,[6],inactive
same,outcome,[7],inactive
same,outcome,[8],inactive
same,AC50,[9],0.016 µM (active)
CC/C=C\CCOC(=O)c1ccccc1O,AC50,[1],30.2 µM (active)
same,AC50,[3],14.5 µM (active)
same,outcome,[4],inactive
same,AC50,[6],29.8 µM (active)
same,AC50,[7],36.2 µM (active)
same,AC50,[8],38.1 µM (active)
same,AC50,[10],30.7 µM (active)
CCCCC1C(=O)N(c2ccccc2)N(c2ccccc2)C1=O,outcome,[1],inactive
same,outcome,[3],inactive
same,outcome,[4],inactive
same,outcome,[6],inactive
same,outcome,[7],inactive
same,outcome,[8],inactive
same,outcome,[9],inactive
same,outcome,[10],inactive
c1ccc2c(c1)[nH]c1ccccc12,outcome,[1],inactive
same,outcome,[3],inactive
same,outcome,[4],inactive
same,outcome,[6],inactive
same,outcome,[7],inactive
same,outcome,[8],inactive
same,outcome,[10],inactive
Nc1ccc(C(=O)O)cc1,outcome,[1],inactive
same,outcome,[3],inactive
same,outcome,[4],inactive
same,outcome,[6],inactive
same,outcome,[7],inactive
same,outcome,[8],inactive
same,outcome,[9],inactive
C=CC(=O)OCCCCCCOC(=O)C=C,AC50,[1],11.3 µM (active)
same,AC50,[3],3.97 µM (active)
same,outcome,[4],inactive
same,AC50,[6],20 µM (active)
same,AC50,[7],7.82 µM (active)
same,AC50,[8],9.18 µM (active)
CCCC(C)C(=O)OCC (stereo not given),outcome,[1],inactive
same,outcome,[4],inactive
same,outcome,[5],inactive
same,outcome,[6],inactive
same,outcome,[7],inactive
same,outcome,[8],inactive
same,outcome,[10],inactive
